Reference: PubChem BioAssay (NCI)
About 83,000 compounds went through this panel and 20% of them were active in at least one assay; those are over-represented in the sample as a whole.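 Step 1: grow cells in 96-well plates. Step 2: add test compound at a single concentration. Step 3: incubate 48 h. Step 4: record percent growth.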 Values without a mark were called inactive. Active and inactive are the calls of the source. Rule for the calls: active = growth percent below 10; inactive = the rest.

Columns and labels:
Experiment in all cases: NCI-60 one-dose screen, 48 h (100 = growth as untreated, 0 = no growth, -100 = all killed)
[1] = tested on: NCI-H23 lung; details: 10 µM unless noted
[2] = tested on: NCI-H322M lung; details: 10 µM unless noted
[3] = tested on: HOP-62 NSCLC; details: 10 µM unless noted
[4] = tested on: COLO 205 colon; details: 10 µM
[5] = tested on: K-562 leukemia; details: 10 µM unless noted
[6] = tested on: SF-295 CNS; details: 10 µM unless noted
[7] = tested on: EKVX NSCLC; details: 10 µM unless noted
[8] = tested on: SN12C renal; details: 10 µM unless noted
[9] = tested on: ACHN renal; details: 10 µM unless noted
[10] = tested on: A498 renal; details: 10 µM unless noted
[11] = tested on: RPMI-8226 leukemia; details: 10 µM unless noted
[12] = tested on: IGROV1 ovarian; details: 10 µM
[13] = tested on: HS 578T breast; details: 10 µM unless noted
[14] = tested on: NCI-H226 lung; details: 10 µM unless noted
[15] = tested on: NCI-H522 lung; details: 10 µM unless noted
[16] = tested on: MALME-3M melanoma; details: 10 µM unless noted
[17] = tested on: SK-MEL-2 melanoma; details: 10 µM unless noted
[18] = tested on: CCRF-CEM leukemia; details: 10 µM unless noted
[19] = tested on: U251 CNS; details: 10 µM unless noted

Compound | growth [1] [%] | growth [2] [%] | growth [3] [%] | growth [4] [%] | growth [5] [%] | growth [6] [%] | growth [7] [%] | growth [8] [%] | growth [9] [%] | growth [10] [%] | growth [11] | growth [12] [%] | growth [13] [%] | growth [14] [%] | growth [15] | growth [16] [%] | growth [17] [%] | growth [18] [%] | growth [19] [%]
C[C@]12C[C@H](O)[C@H]3[C@@H](CCC4=CC(=O)CC[C@@]43C)[C@@H]1CC[C@@H]2O | 103 | 110 | 105 | 99.8 | 104 | 85.6 | 94.8 | 101 | 101 | 116 | 98.3% | 105 | 105 | – | – | – | – | – | –
CC(=O)OC1CCC2(C)C(=CCC3C4CC(CN5CC5)C(=O)C4(C)CCC32)C1 (centres undefined) | – | – | 121 | 89.2 | – | 95.5 | – | 99.6 | 76.4 | 86.7 | -17% (active) | – | 87.5 | 97.7 | -78.4% (active) | 103 | 106 | 18.3 | –
CNC(=O)O/N=C(/C)c1ccc(Cl)cc1 | – | – | 99.4 | 107 | 92.9 | 101 | – | 105 | 129 | 92.2 | 96.3% | 101 | 137 | 92.1 | 96.5% | 101 | 97.2 | 96.3 | –
C/C(=N/OC(=O)N(C)C)c1cc(Cl)ccc1Cl | – | – | 95.6 | 100 | 104 | 98.6 | – | – | – | 86.8 | 97.9% | 104 | 105 | 99.4 | 83.5% | 95.9 | 95.7 | 91.7 | –
C/C(=N/OC(=O)N(C)C)c1ccc(Cl)cc1Cl | – | – | 98.2 | 110 | 106 | 98.6 | – | 96.8 | 98.7 | 90.9 | 103% | 104 | 107 | 104 | 83.6% | 97.6 | 88.8 | 94.1 | –
O=C(O)CNC(=O)c1ccccc1 | – | – | 93.4 | 104 | – | 104 | – | 107 | 102 | 85 | 92.2% | 105 | 108 | 109 | – | 133 | 97.2 | – | –
CCOC(=O)C1(c2ccccc2)CCN(CC(=O)c2ccc(NC(C)=O)cc2)CC1 | – | – | 99.9 | 103 | 122 | 110 | 102 | 93.2 | 96 | 94.5 | 88.3% | – | 113 | 107 | – | – | 89.2 | 99.3 | 99.2
Oc1ccccc1OB(Oc1ccccc1O)N(CCCl)CCCl | – | – | 104 | 98.4 | 96.2 | 102 | – | – | 86.1 | 88.6 | 39.2% | 52.4 | 106 | 101 | -6.22% (active) | 89.9 | 104 | 18.4 | –
